Out of some 5,500 compounds screened, about 2,000 (36%) were called active. About 18% were inconclusive and are not listed. Rule as the data show it: active = normalized growth mostly below about 0.91 (no sharp cut-off); inconclusive = no clear call, values can overlap the other calls; inactive = mostly above about 0.92. Some of the results follow.
Test: chemical genetic growth profiling, strain panel (AID 1159580);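 also: tested at 20 µM; growth read once vehicle control cultures reached saturation at 30 °C; 1 = growth at the plate median or of vehicle wells; lower values mean less growth of the strain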
Details: growth OD

Measured: normalized growth

CC1=C(C(=O)O)N2C(=O)[C@@H](NC(=O)[C@H](N)C3=CCC=CC3)C2SC1 (some centres not stated)
inactive: S. cerevisiae deletion strains, locus YJR066W, strain TOR1, stronger effect = lower value 0.974 | S. cerevisiae deletion strains, locus YKL009W, strain mrt4, stronger effect = lower value 1 | S. cerevisiae deletion strains, locus YKL068W, stronger effect = lower value 0.979 | S. cerevisiae deletion strains, locus YKL085W, strain MDH1 (second series), stronger effect = lower value 0.978 | S. cerevisiae deletion strains, locus YKL085W, strain MDH1, stronger effect = lower value 0.978 | S. cerevisiae deletion strains, locus YKL160W, strain elf1, stronger effect = lower value 1 | S. cerevisiae deletion strains, locus YKR001C, strain vps1, stronger effect = lower value 0.994 | S. cerevisiae deletion strains, locus YKR026C, strain gcn3, stronger effect = lower value 1.02 | S. cerevisiae deletion strains, locus YKR091W, strain srl3, stronger effect = lower value 1.01 | S. cerevisiae deletion strains, locus YLL001W, strain dnm1, stronger effect = lower value 0.998 | S. cerevisiae deletion strains, locus YLL026W, stronger effect = lower value 1.02 | S. cerevisiae deletion strains, locus YLL041C, strain sdh2, stronger effect = lower value 1.02 | S. cerevisiae deletion strains, locus YLR027C, strain aat2, stronger effect = lower value 1.02 | S. cerevisiae deletion strains, locus YLR039C, strain RIC1, stronger effect = lower value 0.983 | S. cerevisiae deletion strains, locus YLR058C, strain SHM2, stronger effect = lower value 0.974 | S. cerevisiae deletion strains, locus YLR102C, strain apc9, stronger effect = lower value 1 | S. cerevisiae deletion strains, locus YLR113W, strain HOG1, stronger effect = lower value 0.968 | S. cerevisiae deletion strains, locus YLR221C, strain rsa3, stronger effect = lower value 1.02 | S. cerevisiae deletion strains, locus YLR258W, strain gsy2, stronger effect = lower value 1.03 | S. cerevisiae deletion strains, locus YLR262C, strain YPT6 (second series), stronger effect = lower value 1.04 | S. cerevisiae deletion strains, locus YLR262C, strain YPT6, stronger effect = lower value 0.924 | S. cerevisiae deletion strains, locus YLR268W, strain sec22, stronger effect = lower value 1 | S. cerevisiae deletion strains, locus YLR320W, strain mms22, stronger effect = lower value 1.01 | S. cerevisiae deletion strains, locus YLR330W, strain CHS5, stronger effect = lower value 0.986 | S. cerevisiae deletion strains, locus YLR342W, strain FKS1 (second series), stronger effect = lower value 1.03 | S. cerevisiae deletion strains, locus YLR342W, strain FKS1, stronger effect = lower value 1.01 | S. cerevisiae deletion strains, locus YLR357W, strain rsc2, stronger effect = lower value 1.04 | S. cerevisiae deletion strains, locus YLR370C, strain arc18, stronger effect = lower value 1.03 | S. cerevisiae deletion strains, locus YLR371W, strain rom2, stronger effect = lower value 0.999 | S. cerevisiae deletion strains, locus YLR384C, strain iki3, stronger effect = lower value 1.02 | S. cerevisiae deletion strains, locus YLR418C, strain cdc73, stronger effect = lower value 1.01 | S. cerevisiae deletion strains, locus YML016C, strain PPZ1, stronger effect = lower value 0.986 | S. cerevisiae deletion strains, locus YML032C, strain rad52, stronger effect = lower value 0.995 | S. cerevisiae deletion strains, locus YML120C, strain ndi1, stronger effect = lower value 1.02 | S. cerevisiae deletion strains, locus YML124C, strain tub3, stronger effect = lower value 0.995 | S. cerevisiae deletion strains, locus YMR058W, strain fet3, stronger effect = lower value 1.02 | S. cerevisiae deletion strains, locus YMR078C, strain ctf18, stronger effect = lower value 0.994 | S. cerevisiae deletion strains, locus YMR125W, strain sto1, stronger effect = lower value 0.996 | S. cerevisiae deletion strains, locus YMR129W, stronger effect = lower value 1.02 | S. cerevisiae deletion strains, locus YMR205C, strain PFK2, stronger effect = lower value 1.04 | S. cerevisiae deletion strains, locus YMR223W, strain ubp8, stronger effect = lower value 1.01 | S. cerevisiae deletion strains, locus YMR231W, strain pep5, stronger effect = lower value 1 | S. cerevisiae deletion strains, locus YMR263W, strain SAP30, stronger effect = lower value 1 | S. cerevisiae deletion strains, locus YMR307W, strain GAS1, stronger effect = lower value 0.933 | S. cerevisiae deletion strains, locus YNL067W, strain RPL9B, stronger effect = lower value 1.02 | S. cerevisiae deletion strains, locus YNL071W, strain lat1, stronger effect = lower value 1.02 | S. cerevisiae deletion strains, locus YNL153C, strain GIM3, stronger effect = lower value 1.02 | S. cerevisiae deletion strains, locus YNL183C, strain NPR1, stronger effect = lower value 0.933 | S. cerevisiae deletion strains, locus YNL209W, strain ssb2, stronger effect = lower value 1.03 | S. cerevisiae deletion strains, locus YNL233W, strain BNI4, stronger effect = lower value 1.03 | S. cerevisiae deletion strains, locus YNL248C, strain rpa49, stronger effect = lower value 1.05 | S. cerevisiae deletion strains, locus YNL250W, strain rad50, stronger effect = lower value 1 | S. cerevisiae deletion strains, locus YNL271C, strain bni1, stronger effect = lower value 1 | S. cerevisiae deletion strains, locus YNL298W, strain CLA4, stronger effect = lower value 0.999 | S. cerevisiae deletion strains, locus YNL307C, strain MCK1, stronger effect = lower value 0.995 | S. cerevisiae deletion strains, locus YNL322C, strain KRE1 (second series), stronger effect = lower value 1.01 | S. cerevisiae deletion strains, locus YNR049C, strain mso1, stronger effect = lower value 1.02 | S. cerevisiae deletion strains, locus YNR052C, strain pop2, stronger effect = lower value 0.996 | S. cerevisiae deletion strains, locus YOL012C, strain htz1 0.951 | S. cerevisiae deletion strains, locus YOL147C, strain pex11, stronger effect = lower value 0.997 | S. cerevisiae deletion strains, locus YOR001W, strain rrp6, stronger effect = lower value 1.02 | S. cerevisiae deletion strains, locus YOR061W, strain CKA2, stronger effect = lower value 0.968 | S. cerevisiae deletion strains, locus YOR069W, strain VPS5, stronger effect = lower value 0.976 | S. cerevisiae deletion strains, locus YOR070C, strain gyp1, stronger effect = lower value 1.02 | S. cerevisiae deletion strains, locus YOR080W, strain dia2, stronger effect = lower value 1.03 | S. cerevisiae deletion strains, locus YOR083W, strain WHI5, stronger effect = lower value 0.993 | S. cerevisiae deletion strains, locus YOR106W, strain vam3, stronger effect = lower value 1.04 | S. cerevisiae deletion strains, locus YOR136W, strain idh2, stronger effect = lower value 0.984 | S. cerevisiae deletion strains, locus YOR144C, strain elg1, stronger effect = lower value 0.995 | S. cerevisiae deletion strains, locus YOR184W, strain ser1, stronger effect = lower value 0.992 | S. cerevisiae deletion strains, locus YOR231W, strain MKK1, stronger effect = lower value 0.979 | S. cerevisiae deletion strains, locus YOR265W, strain rbl2, stronger effect = lower value 1.02 | S. cerevisiae deletion strains, locus YOR270C, strain vph1, stronger effect = lower value 1.07 | S. cerevisiae deletion strains, locus YOR290C, strain snf2, stronger effect = lower value 1.02 | S. cerevisiae deletion strains, locus YOR316C, strain cot1, stronger effect = lower value 0.991 | S. cerevisiae deletion strains, locus YPL051W, strain arl3, stronger effect = lower value 1.01 | S. cerevisiae deletion strains, locus YPL078C, strain atp4, stronger effect = lower value 1.02 | S. cerevisiae deletion strains, locus YPL106C, strain sse1, stronger effect = lower value 1.03 | S. cerevisiae deletion strains, locus YPL240C, strain hsp82, stronger effect = lower value 1.01 | S. cerevisiae deletion strains, locus YPL241C, strain CIN2, stronger effect = lower value 0.989 | S. cerevisiae deletion strains, locus YPL256C, strain CLN2, stronger effect = lower value 0.956 | S. cerevisiae deletion strains, locus YPR119W, strain clb2, stronger effect = lower value 0.995 | S. cerevisiae deletion strains, locus YPR141C, strain kar3, stronger effect = lower value 0.988 | S. cerevisiae deletion strains, locus YPR163C, strain tif3, stronger effect = lower value 0.995 | S. cerevisiae deletion strains, locus YPR167C, strain met16, stronger effect = lower value 0.998 | S. cerevisiae deletion strains, strain wtn01, stronger effect = lower value 1.04 | S. cerevisiae strains, strain wild type, stronger effect = lower value 0.985
